Screening results: PubChem BioAssay, National Center for Advancing Translational Sciences (NCATS)
TDP1 block – blocks human tyrosyl-DNA phosphodiesterase 1. recombinant TDP1, AlphaScreen DNA substrate cleavage. Potency, µM (series often up to 130 µM), actives largely listed as inhibitors. hit rate 0.28% among 350,000; also: nearly all actives have a fitted effect of over 40% in size
Target sequence (Q9NUW8 whole entry, looked up): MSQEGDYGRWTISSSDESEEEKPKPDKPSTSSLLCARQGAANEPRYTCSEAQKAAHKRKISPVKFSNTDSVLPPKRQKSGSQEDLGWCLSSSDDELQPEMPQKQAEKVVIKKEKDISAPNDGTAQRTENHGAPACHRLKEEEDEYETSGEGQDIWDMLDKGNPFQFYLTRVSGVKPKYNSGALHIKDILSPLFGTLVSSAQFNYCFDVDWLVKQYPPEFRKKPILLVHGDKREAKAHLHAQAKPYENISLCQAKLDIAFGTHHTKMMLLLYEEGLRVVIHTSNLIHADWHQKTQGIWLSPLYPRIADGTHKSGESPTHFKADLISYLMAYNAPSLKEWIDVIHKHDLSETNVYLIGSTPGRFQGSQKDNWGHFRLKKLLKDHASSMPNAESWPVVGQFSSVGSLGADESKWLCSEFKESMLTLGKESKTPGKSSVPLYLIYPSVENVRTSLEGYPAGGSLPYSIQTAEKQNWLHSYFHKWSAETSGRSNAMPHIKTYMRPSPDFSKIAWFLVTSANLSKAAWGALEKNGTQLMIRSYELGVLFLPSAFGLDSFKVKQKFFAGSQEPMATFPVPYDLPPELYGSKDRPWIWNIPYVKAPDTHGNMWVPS
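Recombinant E. coli-expressed Tdp1 (1 nM) preincubated with compound 15 min at RT, then 5'-biotin/3'-phosphotyrosine-FITC DNA substrate (15 nM) added for 5 min. AlphaScreen beads (10 ug/ml) added, 10 min RT; tyrosine-FITC cleavage read as signal loss.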
Giardia kill – Giardia lamblia killing; Giardia lamblia trophozoite viability; activity change, % at 7.66 µM, hits read low; hit rate 0.15% among 340,000; AID 540267; in the data active = activity change below about -80%; inconclusive = between about -30% and that limit;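 also: parasites exposed to compound for two days anaerobically before the ATP read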
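Trophozoites 100 cells/well + cpd; 48 hrs, 37 deg C, anaerobic. ATPLite 1-Step added, 15-30 min RT, luminescence read (ATP-based viability).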
DT40 TDP1 CPT – DT40-hTDP1 cell growth loss with CPT. chicken DT40 Tdp1-/-;hTDP1 cells + 20 nM CPT, ATP luminescence, 48 h. Potency, µM (series often up to 46.2 µM), usual class: inhibitors. hit rate 12% among 420,000. AID 686979; also: nearly all actives have a fitted effect of over 55% in size
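Cell growth measured by CellTiter-Glo luminescence after a minimum 48 h, 37 C compound exposure with 20 nM CPT in Tdp1-knockout DT40 cells stably expressing hTDP1, seeded 400/well; qHTS titration format.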
ELG1 DNA repair – blocks ELG1-dependent DNA repair in HEK293T cells; hit rate 2.3% among 330,000; Potency, µM (titrated, usually from 46.1 µM), actives largely listed as inhibitors; HEK293T ELG1-luciferase reporter, luminescence, 16 h; DNA damage induced by 5-fluorouridine; also: nearly all actives have a fitted effect of over 55% in size
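Cells (2,000 per well) received 5-fluorouridine plus test compound or DMSO and were incubated 16 hr at 37 °C, 5% CO2. Luciferase activity was read by luminescence 30 min after ONE-Glo addition; signal suppression marked inhibition of damage-induced ELG1 function.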
DT40 TDP1 no CPT – qHTS for Inhibitors of human tyrosyl-DNA phosphodiesterase 1 (TDP1): qHTS in cells in absence of CPT; DT40 Tdp1-/- hTDP1 cells, no CPT, ATP luminescence, 48 h; Potency, µM (series often up to 46.2 µM), usual class: inhibitors; hit rate 15% among 420,000; also: nearly all actives have a fitted effect of over 55% in size
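No-CPT arm: Tdp1-/-;hTDP1 DT40 cells (400/well) plus compounds, incubated ≥48 hr at 37 °C. Readout CellTiter-Glo luminescence.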
IL-1B inflam inh – inhibitors of inflammasome signaling (IL-1 beta secretion); THP-1 LPS/ATP IL-1B secretion, AlphaLISA, 16 h; active compounds read low; activity change, % at 57.5 µM; hit rate 4.7% among 360,000; AID 743279; in the data active = activity change below about -50%; inconclusive = mostly about -30% to -49%
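Secreted IL-1B measured by AlphaLISA bead assay after 16 h compound exposure of THP-1 cells; compounds (final up to 57.5 uM) added 1 h before LPS (250 ng/mL) and ATP (1.25 mM) stimulation; lower signal means less secretion.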
Hits are given with their value; [ ] = another dose, or the depositor's remark. Shown are actives, neighbours in structure and some others; about 19% of the full set was active somewhere. Unless noted, calls follow the shape of the dose curve; as a rule, active = well fitted curve in the direction sought with a large enough effect; inconclusive = small, poorly fitted or top-dose-only effect, or another doubt; inactive = no such curve, though single readings can be large; an effect the other way counts as inactive or inconclusive.

For CCCCNc1c(-c2cccc(-c3ccc(OC)cc3)c2)nc2cc(C)ccn12 the results were TDP1 block inactive, Giardia kill inactive, DT40 TDP1 CPT 16.4µM, ELG1 DNA repair 23.1µM, DT40 TDP1 no CPT 18.4µM and IL-1B inflam inh -71.2.
`O=C(Nc1ccc([N+](=O)[O-])cc1O)Nc1ccccc1Br` gave TDP1 block inactive.
Screening CCOC(=O)c1c(S(=O)(=O)Nc2cccc(-c3ccno3)c2)c(C)n(C)c1C returned TDP1 block inactive, Giardia kill inactive, DT40 TDP1 CPT inactive, ELG1 DNA repair inactive, DT40 TDP1 no CPT inactive and IL-1B inflam inh inactive.
`CCOC(=O)c1cnc(-n2nc(C)cc2C)nc1NNc1nc(C)cc(C)n1` gave TDP1 block inactive, Giardia kill inactive, DT40 TDP1 CPT inactive, ELG1 DNA repair 11.6µM, DT40 TDP1 no CPT inactive and IL-1B inflam inh inactive.
O=C(c1ccc(OC2CCN(Cc3ccccn3)CC2)cc1)N1CCCC(O)C1 (stereo not given) was read as TDP1 block inactive, Giardia kill inactive, DT40 TDP1 CPT inactive, ELG1 DNA repair inactive, DT40 TDP1 no CPT inactive and IL-1B inflam inh inconclusive.
O=C(O)c1ccccc1-c1ccccc1C(=O)Nc1ccc2c(c1)oc(=O)c1ccccc12 was read as DT40 TDP1 CPT inconclusive, DT40 TDP1 no CPT 13µM and IL-1B inflam inh inconclusive.
O=C(Cn1ncc2c3ccccc3n(Cc3ccccc3F)c2c1=O)NCCN1CCOCC1 was read as TDP1 block inactive, Giardia kill inactive, DT40 TDP1 CPT inconclusive, ELG1 DNA repair inactive, DT40 TDP1 no CPT inconclusive and IL-1B inflam inh inactive.
Screening O=C(c1cc(S(=O)(=O)N2CCCCC2)ccc1Cl)N1CCOCC1 returned TDP1 block inactive, Giardia kill inactive, DT40 TDP1 CPT inactive, ELG1 DNA repair inactive, DT40 TDP1 no CPT inactive and IL-1B inflam inh inactive.
For CCOC(=O)CSC1=C(C#N)C(c2ccc3c(c2)OCO3)CC(=O)N1 (stereo not given) the results were TDP1 block inactive, Giardia kill inactive, DT40 TDP1 CPT inconclusive, DT40 TDP1 no CPT 20.6µM and IL-1B inflam inh inactive.
Screening COc1cccc(N2CCN(S(=O)(=O)c3ccc4c(c3)CC(C)N4C(=O)C3CC3)CC2)c1 (stereo not given) returned TDP1 block inactive, Giardia kill inactive, DT40 TDP1 CPT inconclusive, ELG1 DNA repair inactive, DT40 TDP1 no CPT inactive and IL-1B inflam inh inactive.
`CN(CCO)C(=O)c1cn(C2CCN(Cc3cccc(C(F)(F)F)c3)CC2)nn1` gave DT40 TDP1 CPT inactive and DT40 TDP1 no CPT inactive.
COc1ccc(C)cc1S(=O)(=O)N(C)CC(=O)Nc1ccc2c(c1)OCO2 was read as TDP1 block inactive, Giardia kill inactive, DT40 TDP1 CPT inactive, ELG1 DNA repair inactive, DT40 TDP1 no CPT inactive and IL-1B inflam inh inactive.
`CCC(O)(c1ccc(OC)cc1)C(CN1CCOCC1)c1ccccc1` (stereo not given) gave TDP1 block inactive, Giardia kill inactive, DT40 TDP1 CPT inconclusive, ELG1 DNA repair inactive, DT40 TDP1 no CPT inconclusive and IL-1B inflam inh inactive.
`Cc1cc(Nc2cccc(Cl)c2)nc2ccc(NC(=O)c3cccnc3)cc12` gave TDP1 block inactive, DT40 TDP1 CPT 13µM and DT40 TDP1 no CPT 8.2µM.
For O=C(c1ccc(S(=O)(=O)Nc2ccccc2)cc1)N1CCCCCCC1 the results were TDP1 block inactive, Giardia kill inactive, DT40 TDP1 CPT inconclusive, ELG1 DNA repair inactive, DT40 TDP1 no CPT inconclusive and IL-1B inflam inh inactive.
`COc1ccccc1C(=O)NC1(C(F)(F)F)C(=O)NC(C)=C1C#N` (stereo not given) gave TDP1 block inactive.
`CC(=O)Nc1ccc(S(=O)(=O)NC2(C(F)(F)F)C(=O)Nc3c2c(=O)[nH]c(=O)n3Cc2cccnc2)cc1` (stereo not given) gave TDP1 block inactive, Giardia kill inactive, DT40 TDP1 CPT inactive, ELG1 DNA repair inactive, DT40 TDP1 no CPT inactive and IL-1B inflam inh inactive.
`S=C(NCC1CC1)N/N=C/c1ccccc1Cl` gave TDP1 block inactive, Giardia kill inactive, DT40 TDP1 CPT inconclusive, ELG1 DNA repair inactive, DT40 TDP1 no CPT 23.1µM and IL-1B inflam inh inactive.
COc1ccc(C(=O)/C=C/c2ccc(OC)c(COc3ccccc3F)c2)cc1 was read as TDP1 block inactive, Giardia kill inactive, DT40 TDP1 CPT 25.9µM, ELG1 DNA repair inconclusive, DT40 TDP1 no CPT inconclusive and IL-1B inflam inh -89.7.
For CCOC(=O)c1c(-c2ccc(OC)cc2)nc2nonc2c1N the results were TDP1 block inactive, Giardia kill inactive, DT40 TDP1 CPT inconclusive, ELG1 DNA repair inactive, DT40 TDP1 no CPT 2.6µM and IL-1B inflam inh inactive.
`Cc1ccc(C(C)C)c(OCCNCc2ccccc2)c1` gave Giardia kill inactive, DT40 TDP1 CPT inconclusive, ELG1 DNA repair inactive, DT40 TDP1 no CPT 20.6µM and IL-1B inflam inh inconclusive.
Screening CCCCCC(=O)N1C[C@H](O)[C@@H](n2cc(-c3ccc(F)cc3)nn2)C[C@@H]1c1ccc(Cl)cc1 returned DT40 TDP1 CPT 18.4µM, DT40 TDP1 no CPT 18.4µM and IL-1B inflam inh inconclusive.
`CC1=C(C(=O)OCc2ccccc2)C(c2cccnc2)n2ncnc2N1` (stereo not given) gave TDP1 block inactive, Giardia kill inactive, DT40 TDP1 CPT 18.4µM, ELG1 DNA repair inactive, DT40 TDP1 no CPT 14.6µM and IL-1B inflam inh inactive.
Screening C=CCCCCCCCCCCCC(O)CC(O)COC(C)=O (stereo not given) returned TDP1 block inactive, DT40 TDP1 CPT inactive and DT40 TDP1 no CPT inactive.
`CC1=NN(c2ccccc2)C(=O)/C1=C\C=C1/N(C)c2ccccc2C1(C)C` gave TDP1 block inactive, Giardia kill inactive, DT40 TDP1 CPT inconclusive, ELG1 DNA repair inconclusive, DT40 TDP1 no CPT inconclusive and IL-1B inflam inh -85.5.
`O=C(NCc1ccco1)C(c1ccccc1)N(CC1CCCO1)C(=O)Cn1nnc2ccccc21` (stereo not given) gave TDP1 block inactive, Giardia kill inactive, DT40 TDP1 CPT inactive, ELG1 DNA repair inactive, DT40 TDP1 no CPT inconclusive and IL-1B inflam inh inactive.
Cc1ccc(C(=O)C(C)OC(=O)Cc2n[nH]c(=O)c3ccccc23)cc1 (stereo not given) was read as TDP1 block inactive, Giardia kill inactive, DT40 TDP1 CPT 11.6µM, ELG1 DNA repair inactive, DT40 TDP1 no CPT 18.4µM and IL-1B inflam inh inactive.
`C=CCOC(=O)C1=C[C@H](c2coc3ccccc3c2=O)C[C@H](OCc2ccc(CO)cc2)O1` gave TDP1 block inactive, Giardia kill inactive, DT40 TDP1 CPT inconclusive, ELG1 DNA repair 8.2µM, DT40 TDP1 no CPT inconclusive and IL-1B inflam inh inactive.
Screening CCCc1nc(NCCCOCC)c2nnn(Cc3ccccc3)c2n1 returned Giardia kill inactive, DT40 TDP1 CPT inconclusive, ELG1 DNA repair inactive, DT40 TDP1 no CPT inconclusive and IL-1B inflam inh inactive.
For Cc1ccc(C)c(NC2=C(Cl)C(=O)OC2OC(C)C)c1 (stereo not given) the results were TDP1 block inactive, Giardia kill inactive, DT40 TDP1 CPT inactive, ELG1 DNA repair inactive, DT40 TDP1 no CPT inactive and IL-1B inflam inh inactive.
CCc1ccc(N2C=C(C(=O)OC)C(c3cccc4ccccc34)C(C#N)=C2N)cc1 (stereo not given) was read as DT40 TDP1 CPT 13µM, DT40 TDP1 no CPT 8.2µM and IL-1B inflam inh inactive.
